# Measurements reported in the supplement of paper PMC9135407.
# Values joined by “and” are separate entries in the source; they are usually repeats but may differ in a detail not shown here. Equal values may be shown once. Where a name gives a salt, the structure may show the parent alone. In all, about 5,800 compounds went through this assay and about 620 (11%) showed activity. The list comes from a sample in which actives are over-represented; it also holds similar structures and randomly drawn compounds. A number with no mark means an inactive call.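 How the source made its calls: active = score above a cut-off or among the top three wells of a plate; in these data no inactive exceeds 0.85.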
# Tested on: primary human hepatic stellate cells (donor 1)
# Experiment: scaled lipid accumulation score (0 = DMSO-like, 1 = nortriptyline-like); higher = stronger HSC inactivation (lipid re-accumulation), active = hit call of the paper
# Conditions: 48 h
# [1] = library stock concentration: 3.33 mM
# [2] = library stock concentration: 10 mM
# [3] = library stock concentration: 1 mM
# [4] = library stock concentration: 80 uM
# [5] = library stock concentration: 400 uM
# [6] = library stock concentration: 2 mM
structure (smiles),measurement,setting,value
CCCCC[C@H](O)/C=C/C=C\C/C=C\C/C=C\CCCC(=O)O,scaled lipid accumulation score,library stock concentration: 100 uM,≤ -0.02
COc1nc(C)cnc1NS(=O)(=O)c1cccnc1-c1ccc(-c2nnco2)cc1 [Zibotentan (ZD4054)],scaled lipid accumulation score,[1],≤ 0
same,scaled lipid accumulation score,[2],≤ 0
OCC(O)C(O)CO (stereo not drawn) [Erythritol],scaled lipid accumulation score,[1],≤ 0
same,scaled lipid accumulation score,[2],≤ -0.001
CNCCCN1c2ccccc2CCc2ccccc21.Cl [Desipramine hydrochloride] [listing 1 of 2 here],scaled lipid accumulation score,,0.887 (active)
CNCCCN1c2ccccc2CCc2ccccc21.Cl [Desipramine hydrochloride] [listing 2 of 2 here],scaled lipid accumulation score,[2],1.15 (active)
CNCCCN1c2ccccc2CCc2ccccc21 [Desipramine hydrochloride],scaled lipid accumulation score,library stock concentration: 6.6 mM,0.471
same,scaled lipid accumulation score,[2],0.667
CNCCCN1c2ccccc2CCc2ccccc21.Cl,scaled lipid accumulation score,[2],0.969 (active)
CCCCC1CCC(c2nc(-c3ccncc3)no2)CC1 (stereo not drawn),scaled lipid accumulation score,[3],0.03
same,scaled lipid accumulation score,[2],≤ -0.001
CC(C)N(C[C@H]1O[C@@H](n2cnc3c(N)ncnc32)[C@H](O)[C@@H]1O)[C@H]1C[C@@H](CCc2nc3cc(C(C)(C)C)ccc3[nH]2)C1,scaled lipid accumulation score,[1],≤ 0
same,scaled lipid accumulation score,[2],0.467
CC(C)OC(=O)OCOP(=O)(CO[C@H](C)Cn1cnc2c(N)ncnc21)OCOC(=O)OC(C)C [Tenofovir Disoproxil Fumarate],scaled lipid accumulation score,[1],≤ 0
same,scaled lipid accumulation score,[2],≤ 0
CCc1c(Cl)c(O)c(Cl)c(O)c1C(=O)O[C@H]1[C@H](O)[C@H](OC)[C@H](OC/C2=C\C=C\C[C@H](O)/C(C)=C/[C@H](CC)[C@@H](O[C@@H]3OC(C)(C)[C@@H](OC(=O)C(C)C)[C@H](O)[C@@H]3O)/C(C)=C/C(C)=C/C[C@@H]([C@@H](C)O)OC2=O)O[C@@H]1C [Fidaxomicin],scaled lipid accumulation score,[1],≤ 0
same,scaled lipid accumulation score,[2],0.125
COc1ccc(CCN(C)CCCOc2ccc(S(=O)(=O)c3c(C(C)C)c4ccccc4n3C)cc2)cc1OC,scaled lipid accumulation score,[2],0.445
CC(C)CC[C@@H](O)[C@@H](C)[C@H]1CC[C@H]2[C@@H]3CC=C4C[C@@H](O)CC[C@]4(C)[C@H]3CC[C@]12C [22(R)-hydroxy Cholesterol],scaled lipid accumulation score,[3],0.045
O=C1C[C@@H]2[C@@H](/C=C/[C@@H](O)COc3cccc(C(F)(F)F)c3)[C@H](O)C[C@@H]2O1 [Fluprostenol Lactone Diol],scaled lipid accumulation score,[3],0.003
CC1=C(C(=O)Nc2cc3cn[nH]c3cc2F)C(c2ccc(C(F)(F)F)cc2)CC(=O)N1 (stereo not drawn),scaled lipid accumulation score,[4],0.022
same,scaled lipid accumulation score,[5],≤ 0 and ≤ -0.005
same,scaled lipid accumulation score,[6],0.014 and ≤ -0.005
same,scaled lipid accumulation score,[1],≤ 0
same,scaled lipid accumulation score,[2],≤ 0 and 0.096 and 0.308
"C/C=C1\NC(=O)[C@H]2CSSCC/C=C/[C@H](CC(=O)N[C@H](C(C)C)C(=O)N2)OC(=O)[C@H](C(C)C)NC1=O [Romidepsin (FK228, Depsipeptide)]",scaled lipid accumulation score,[1],0.521
same,scaled lipid accumulation score,[2],0.472
C=CC(=O)Nc1cc(-n2c(=O)ccc3cnc4ccc(-c5cn[nH]c5)cc4c32)ccc1C,scaled lipid accumulation score,[4],≤ 0
same,scaled lipid accumulation score,[5],≤ 0
same,scaled lipid accumulation score,[6],0.082
same,scaled lipid accumulation score,[2],0.662
C=CC(=O)N1CCc2ccc(-n3c(=O)ccc4cnc5ccc(-c6cnn(C)c6)cc5c43)cc21,scaled lipid accumulation score,[2],1.19 (active)
C=CC(=O)Nc1cc(-n2c(=O)ccc3cnc4ccc(-c5ccc(NS(C)(=O)=O)cc5)cc4c32)ccc1C,scaled lipid accumulation score,[4],≤ -0.001
same,scaled lipid accumulation score,[5],≤ -0.001
same,scaled lipid accumulation score,[6],0.003
same,scaled lipid accumulation score,[2],0.06
CCCCC(CC)CN=C(N)N=C(N)NCCCCCCNC(N)=NC(N)=NCC(CC)CCCC (stereo not drawn) [Alexidine hydrochloride],scaled lipid accumulation score,[2],≤ -0.027
CCCCCC1OC(O)CC1SC[C@H](NC(C)=O)C(=O)O (stereo partly drawn) [4-hydroxy Nonenal Mercapturic Acid],scaled lipid accumulation score,[3],≤ 0
Nc1c(CC(=O)O)cccc1C(=O)c1ccccc1 [Amfenac Sodium Monohydrate],scaled lipid accumulation score,[1],≤ 0
same,scaled lipid accumulation score,[2],0.019
NC1(C(=O)N[C@@H](CCO)c2ccc(Cl)cc2)CCN(c2ncnc3[nH]ccc23)CC1,scaled lipid accumulation score,[4],0.053
same,scaled lipid accumulation score,[5],0.049
same,scaled lipid accumulation score,[6],0.038
same,scaled lipid accumulation score,[1],≤ -0.009
same,scaled lipid accumulation score,[2],≤ 0 and 0.178
NC1(Cc2ccc(Cl)cc2)CCN(c2ncnc3[nH]ccc23)CC1 [listing 1 of 2 here],scaled lipid accumulation score,[1],0.47
NC1(Cc2ccc(Cl)cc2)CCN(c2ncnc3[nH]ccc23)CC1 [listing 2 of 2 here],scaled lipid accumulation score,[2],1.09 (active)
"OCCNCCCOc1cccc(Cl)c1Cl [2,3-DCPE (hydrochloride)]",scaled lipid accumulation score,[3],0.049
"Cl.OCCNCCCOc1cccc(Cl)c1Cl [2,3-DCPE hydrochloride]",scaled lipid accumulation score,[2],1.14 (active)
O=C(c1cccs1)c1ccc(OCCCO)c(Cl)c1Cl [homo-Tienilic Alcohol],scaled lipid accumulation score,[3],0.02
O=Cc1cccc2[nH]ccc12 [4-formyl Indole],scaled lipid accumulation score,[3],≤ 0
CC(C)(C)Cn1c(N)nc2ccc(-c3[nH]c(C(C)(C)C)nc3-c3ccc(F)cc3)nc21,scaled lipid accumulation score,[1],0.034
same,scaled lipid accumulation score,[2],0.268
CC(C)(C)Cn1c(N)nc2ccc(-c3[nH]c(C(C)(C)C)nc3-c3ccc(F)cc3)nc21 [Ralimetinib],scaled lipid accumulation score,[4],0.033
same,scaled lipid accumulation score,[5],0.086
same,scaled lipid accumulation score,[6],0.076
same,scaled lipid accumulation score,[2],0.481
O=C(O)CCC/C=C\C[C@H]1[C@@H](O)CC(=O)[C@@H]1/C=C/[C@@H](O)COc1cccc(C(F)(F)F)c1 [11-keto Fluprostenol],scaled lipid accumulation score,[3],≤ 0
CN(C)C/C=C(/c1ccc(Br)cc1)c1cccnc1 [Zimelidine dihydrochloride],scaled lipid accumulation score,library stock concentration: 5.1 mM,0.434
same,scaled lipid accumulation score,[2],0.178
CCN(CC)C(=O)c1cccnc1,scaled lipid accumulation score,[2],0.073
CN(C)C/C=C(/c1ccc(Br)cc1)c1cccnc1.Cl.Cl [Zimelidine dihydrochloride],scaled lipid accumulation score,[2],0.893 (active)
CN(C)C/C=C(/c1ccc(Br)cc1)c1cccnc1 [Zimelidine dihydrochloride monohydrate],scaled lipid accumulation score,,0.454
CC(=O)OCOC(c1cc([N+](=O)[O-])ccc1Oc1ccc(Br)cc1)P(=O)(OCOC(C)=O)OCOC(C)=O (stereo not drawn),scaled lipid accumulation score,library stock concentration: 8.1 mM,0.887 (active)
CS(=O)(=O)Nc1ccc([N+](=O)[O-])cc1Oc1ccccc1 [Nimesulide],scaled lipid accumulation score,,0.061
same,scaled lipid accumulation score,[3],≤ 0
same,scaled lipid accumulation score,[1],≤ 0
same,scaled lipid accumulation score,library stock concentration: 16.2 mM,0.012
CC(=O)OCOC(c1ccc2ccccc2c1)P(=O)(OCOC(C)=O)OCOC(C)=O (stereo not drawn),scaled lipid accumulation score,library stock concentration: 11 mM,0.031
Cn1cc(C(F)(F)F)nc1-c1ccc(OCC(O)CNCCOc2ccc(O)c(C(N)=O)c2)cc1 (stereo not drawn),scaled lipid accumulation score,[2],0.731
COc1cc2ncnc(Sc3nnc(C)s3)c2cc1OC [listing 1 of 2 here],scaled lipid accumulation score,[2],0.919 (active)
COc1cc2ncnc(Nc3cc(Br)c(O)c(Br)c3)c2cc1OC,scaled lipid accumulation score,[4],≤ 0
same,scaled lipid accumulation score,[5],≤ 0
same,scaled lipid accumulation score,[6],≤ 0
same,scaled lipid accumulation score,[2],0.04
COc1cc2ncnc(Sc3nnc(C)s3)c2cc1OC [listing 2 of 2 here],scaled lipid accumulation score,[1],≤ -0.009
C=CC(=O)Nc1cc(NC(=O)c2ccc(C)c(NC(=O)c3ccno3)c2)cc(C(F)(F)F)c1,scaled lipid accumulation score,[4],≤ 0
same,scaled lipid accumulation score,[5],≤ 0
same,scaled lipid accumulation score,[6],≤ 0
same,scaled lipid accumulation score,[2],0.311
Nc1ncnc2nc(-c3ccc(N4CCOCC4)nc3)cc(-c3cccc(Br)c3)c12 [ABT 702 dihydrochloride],scaled lipid accumulation score,[2],0.275
Nc1ccc(-c2cccc3c(=O)cc(N4CCOCC4)oc23)cc1,scaled lipid accumulation score,[2],≤ -0.001
Nc1ncnc2nc(-c3ccc(N4CCOCC4)nc3)cc(-c3cccc(Br)c3)c12 [listing 1 of 2 here],scaled lipid accumulation score,[2],0.982 (active)
Nc1ncnc2nc(-c3ccc(N4CCOCC4)nc3)cc(-c3cccc(Br)c3)c12 [listing 2 of 2 here],scaled lipid accumulation score,[4],≤ -0.001
same,scaled lipid accumulation score,[5],0.008
same,scaled lipid accumulation score,[6],≤ -0.001
O=C(CCBr)N1CCN(C(=O)CCBr)CC1 [Pipobroman],scaled lipid accumulation score,[2],≤ -0.027
S=C=Nc1cccc(NC(=S)NCCCCNC(=S)Nc2cccc(N=C=S)c2)c1,scaled lipid accumulation score,[1],0.004
same,scaled lipid accumulation score,[2],0.023
CCNC(=O)c1noc(-c2cc(C(C)C)c(O)cc2O)c1-c1ccc(CN2CCOCC2)cc1 [listing 1 of 2 here],scaled lipid accumulation score,[1],0.91 (active)
CCNC(=O)c1noc(-c2cc(C(C)C)c(O)cc2O)c1-c1ccc(CN2CCOCC2)cc1 [listing 2 of 2 here],scaled lipid accumulation score,[4],0.702
same,scaled lipid accumulation score,[5],0.802
same,scaled lipid accumulation score,[6],0.808
same,scaled lipid accumulation score,[2],0.831 and 0.776
CCNC(=O)c1noc(-c2cc(Cl)c(O)cc2O)c1-c1ccc(OC)cc1,scaled lipid accumulation score,[1],0.783
same,scaled lipid accumulation score,[2],0.741
CN(C)[C@@H]1CCc2[nH]c3ccc(NC(=O)c4ccc(F)cc4)cc3c2C1.Cl,scaled lipid accumulation score,[2],1.37 (active)
CN(C1CCc2c(c3ccccc3n2CC(=O)O)C1)S(=O)(=O)c1ccc(F)cc1 (stereo not drawn),scaled lipid accumulation score,[3],0.083
CN(C)CC(=O)Nc1ccc2[nH]c(=O)c3ccccc3c2c1,scaled lipid accumulation score,[1],≤ 0 and ≤ -0.009
same,scaled lipid accumulation score,[2],0.59 and 0.025
CCCCCCCCCCCCCCCC(O)C(N)CO (racemic) [DL-Dihydrosphingosine],scaled lipid accumulation score,[3],≤ -0.021
NC(=O)c1cnc(N[C@@H]2CCCC[C@@H]2N)nc1Nc1cccc(-n2nccn2)c1,scaled lipid accumulation score,[4],≤ 0
same,scaled lipid accumulation score,[5],0.015
same,scaled lipid accumulation score,[6],0.218
same,scaled lipid accumulation score,[1],0.214
same,scaled lipid accumulation score,[2],0.215 and 0.449
Cc1cc(O)cc(C)c1Cl [Chloroxylenol],scaled lipid accumulation score,[2],≤ 0
